Experimental data as given in PubChem BioAssay (NCI).
This is part of a sample that, as a whole, favours compounds with a hit. Of some 83,000 tested, about 20% had one in any assay.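 Percent growth is the endpoint: 0 to 100 indicates growth inhibition (40 means 60% inhibition), 0 means no net growth, and negative values indicate cell death.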 The source made the active and inactive calls. Rule for the calls: active = growth percent below 10; inactive = the rest.

Legend:
Experiment in all cases: NCI-60 one-dose screen, 48 h (100 = growth as untreated, 0 = no growth, -100 = all killed)
Settings in all cases: 10 µM unless noted
DU-145 prostate = system: DU-145 prostate
K-562 leukemia = system: K-562 leukemia
MALME-3M melanoma = system: MALME-3M melanoma
MDA-MB-231 breast = system: MDA-MB-231 breast
RXF 393 renal = system: RXF 393 renal
SF-268 CNS = system: SF-268 CNS
SF-295 CNS = system: SF-295 CNS
SF-539 CNS = system: SF-539 CNS
UACC-257 melanoma = system: UACC-257 melanoma
M14 melanoma = system: M14 melanoma
HCT-15 colon = system: HCT-15 colon
HT29 colon = system: HT29 colon
SNB-75 CNS = system: SNB-75 CNS
SNB-19 CNS = system: SNB-19 CNS
U251 CNS = system: U251 CNS
PC-3 prostate = system: PC-3 prostate
SK-MEL-5 melanoma = system: SK-MEL-5 melanoma
UACC-62 melanoma = system: UACC-62 melanoma
LOX IMVI melanoma = system: LOX IMVI melanoma
SK-MEL-28 melanoma = system: SK-MEL-28 melanoma

Measured: growth

COC(=O)c1oc2c(C(=O)/C=C/c3ccc(OC)cc3)c(OCCCN3CCCCC3)ccc2c1C
inactive: DU-145 prostate 15.4% | MDA-MB-231 breast 32.4% | SF-295 CNS 11.6% | UACC-257 melanoma 40.1% | SNB-75 CNS 33.6% | SNB-19 CNS 38.4% | U251 CNS 12% | UACC-62 melanoma 40.1%
active: K-562 leukemia -16.2% | MALME-3M melanoma -64.4% | RXF 393 renal -75.2% | SF-268 CNS -2.59% | SF-539 CNS -55.8% | M14 melanoma -40.3% | HCT-15 colon 3.33% | HT29 colon 3.92% | PC-3 prostate -2.46% | SK-MEL-5 melanoma -60.9% | LOX IMVI melanoma -26.1% | SK-MEL-28 melanoma -51.4%

CC(C)NS(=O)(=O)c1cccc(-c2ccc3c4c(n(CCCN(C)C)c(=O)c3c2)-c2ccccc2C4=O)c1
inactive: DU-145 prostate 108% | MALME-3M melanoma 91.6% | MDA-MB-231 breast 83.8% | RXF 393 renal 96.1% | SF-268 CNS 103% | SF-295 CNS 104% | SF-539 CNS 90.7% | UACC-257 melanoma 107% | M14 melanoma 104% | HCT-15 colon 67.9% | SNB-75 CNS 88.9% | SNB-19 CNS 110% | U251 CNS 56% | PC-3 prostate 99.8% | SK-MEL-5 melanoma 94.1% | UACC-62 melanoma 106% | LOX IMVI melanoma 100% | SK-MEL-28 melanoma 99.5%
active: K-562 leukemia -57.8% | HT29 colon -16.2%

C=C1C(=O)O[C@H]2[C@H]1CC/C(COC(=O)c1cccnc1N)=C\CC[C@@]1(C)O[C@@H]21
active: MALME-3M melanoma -3.98% | MDA-MB-231 breast -9.35% | RXF 393 renal -2.17% | HCT-15 colon 0.999% | HT29 colon -10.4% | LOX IMVI melanoma 7.48%
inactive: DU-145 prostate 14% | K-562 leukemia 10.1% | SF-268 CNS 23.9% | SF-295 CNS 34.5% | SF-539 CNS 12.6% | UACC-257 melanoma 57.8% | M14 melanoma 10.2% | SNB-75 CNS 66% | SNB-19 CNS 25.7% | U251 CNS 28.8% | PC-3 prostate 24.8% | SK-MEL-5 melanoma 15.3% | UACC-62 melanoma 33% | SK-MEL-28 melanoma 19.6%

CC1(C)CC[C@]2(c3nnc(-c4ccncc4)o3)CC[C@]3(C)C(=CC[C@@H]4[C@@]5(C)CCC(=O)C(C)(C)[C@@H]5CC[C@]43C)[C@@H]2C1
inactive: DU-145 prostate 91.2% | K-562 leukemia 62.1% | MALME-3M melanoma 86.1% | MDA-MB-231 breast 87% | RXF 393 renal 101% | SF-268 CNS 81.5% | SF-295 CNS 79.7% | SF-539 CNS 90.7% | UACC-257 melanoma 78.4% | M14 melanoma 84.3% | HCT-15 colon 71.8% | HT29 colon 77.5% | SNB-75 CNS 88.7% | SNB-19 CNS 78.7% | U251 CNS 76.9% | PC-3 prostate 47.5% | SK-MEL-5 melanoma 74.3% | UACC-62 melanoma 67.3% | LOX IMVI melanoma 72.2% | SK-MEL-28 melanoma 83.5%

Cc1cc(C)n(-c2nc(-c3cccs3)c(C#N)c(=O)[nH]2)n1
inactive: DU-145 prostate 101% | K-562 leukemia 87.4% | MALME-3M melanoma 92.6% | MDA-MB-231 breast 108% | RXF 393 renal 115% | SF-268 CNS 82.3% | SF-295 CNS 92.3% | SF-539 CNS 97.5% | UACC-257 melanoma 98.7% | M14 melanoma 101% | HCT-15 colon 71.1% | HT29 colon 100% | SNB-75 CNS 89.2% | SNB-19 CNS 96.3% | U251 CNS 90.8% | PC-3 prostate 94.2% | SK-MEL-5 melanoma 102% | UACC-62 melanoma 94.8% | LOX IMVI melanoma 84.7% | SK-MEL-28 melanoma 99.8%

Cc1[nH]c(N=Nc2ccccc2)nc1N=Nc1ccccc1
inactive: DU-145 prostate 33.6% | K-562 leukemia 23.6% | MALME-3M melanoma 30.2% | MDA-MB-231 breast 38.1% | SF-268 CNS 19.2% | SF-295 CNS 17.4% | HCT-15 colon 22.8% | HT29 colon 31.2% | SNB-75 CNS 45.1% | SNB-19 CNS 47.7% | U251 CNS 15.9% | PC-3 prostate 36.4% | SK-MEL-5 melanoma 48.1% | SK-MEL-28 melanoma 52.2%
active: RXF 393 renal -31.9% | SF-539 CNS 6.93% | UACC-257 melanoma -42.4% | M14 melanoma 3.54% | UACC-62 melanoma -19.7% | LOX IMVI melanoma 3.24%

CC(=O)Oc1ccc(O)cc1
inactive: DU-145 prostate 102% | K-562 leukemia 96.7% | MALME-3M melanoma 102% | MDA-MB-231 breast 95.4% | RXF 393 renal 115% | SF-268 CNS 98.8% | SF-295 CNS 101% | SF-539 CNS 101% | UACC-257 melanoma 83% | M14 melanoma 98.3% | HCT-15 colon 104% | HT29 colon 87.3% | SNB-75 CNS 91.1% | SNB-19 CNS 96.2% | U251 CNS 101% | PC-3 prostate 87.1% | SK-MEL-5 melanoma 96.7% | UACC-62 melanoma 86.6% | LOX IMVI melanoma 94.4% | SK-MEL-28 melanoma 104%

CCC1=C[C@H]2CN(CCc3c([nH]c4ccccc34)[C@@](C(=O)OC)(c3cc4c(cc3OC)N(C)[C@H]3[C@@](O)(C(=O)OC)[C@H](OC(C)=O)[C@]5(CC)[C@@H]6C[C@@H]6CN6CC[C@]43[C@@H]65)C2)C1
active: K-562 leukemia 2.96% | MDA-MB-231 breast -21.9% | SF-268 CNS 7.66% | SF-539 CNS -13.3% | M14 melanoma -32% | HCT-15 colon 7.44% | HT29 colon -18.4% | SNB-75 CNS -3.68% | SK-MEL-5 melanoma -25.5%
inactive: DU-145 prostate 18.3% | MALME-3M melanoma 37.3% | RXF 393 renal 47.6% | SF-295 CNS 11.1% | UACC-257 melanoma 55.1% | SNB-19 CNS 21.1% | U251 CNS 13% | PC-3 prostate 29.4% | UACC-62 melanoma 17% | LOX IMVI melanoma 17% | SK-MEL-28 melanoma 58.5%

COC1=CC=CC2(OC)C3(O)CCCc4cccc(c43)N3C(=O)COC132 (stereo not given)
inactive: DU-145 prostate 106% | K-562 leukemia 92.5% | MALME-3M melanoma 92.9% | MDA-MB-231 breast 98.5% | RXF 393 renal 104% | SF-268 CNS 98.4% | SF-295 CNS 106% | SF-539 CNS 98% | UACC-257 melanoma 101% | M14 melanoma 99.1% | HCT-15 colon 103% | HT29 colon 97.2% | SNB-75 CNS 84.2% | SNB-19 CNS 101% | U251 CNS 97.3% | PC-3 prostate 95.4% | SK-MEL-5 melanoma 104% | UACC-62 melanoma 92% | LOX IMVI melanoma 97.7% | SK-MEL-28 melanoma 111%

Oc1ccc(CNNc2ccnc3c(O)cccc23)c2cccnc12
active: K-562 leukemia 9.71% | SK-MEL-5 melanoma -20.2%
inactive: DU-145 prostate 43.4% | MALME-3M melanoma 66.7% | MDA-MB-231 breast 37.4% | RXF 393 renal 59.6% | SF-268 CNS 37.6% | SF-295 CNS 17.7% | SF-539 CNS 32.2% | UACC-257 melanoma 38.3% | M14 melanoma 30.9% | HCT-15 colon 23.9% | HT29 colon 73.8% | SNB-75 CNS 54.9% | SNB-19 CNS 29.7% | U251 CNS 25.8% | PC-3 prostate 29.7% | UACC-62 melanoma 24.6% | LOX IMVI melanoma 16.4% | SK-MEL-28 melanoma 49.7%

Clc1ccc2c(NCCCNC3CCCCC3)ccnc2c1
inactive: DU-145 prostate 101% | K-562 leukemia 70.3% | MALME-3M melanoma 116% | MDA-MB-231 breast 94.1% | RXF 393 renal 82.6% | SF-268 CNS 103% | SF-295 CNS 55.1% | SF-539 CNS 101% | UACC-257 melanoma 107% | M14 melanoma 89.8% | HCT-15 colon 84.8% | HT29 colon 48.1% | SNB-75 CNS 89.8% | SNB-19 CNS 110% | U251 CNS 93.8% | PC-3 prostate 87.3% | SK-MEL-5 melanoma 99.9% | UACC-62 melanoma 111% | LOX IMVI melanoma 96.7% | SK-MEL-28 melanoma 116%

CCCCN(CCCC)CC(CN(CC)CC)OC(=O)Nc1ccccc1 (stereo not given)
inactive: DU-145 prostate 99.9% | K-562 leukemia 76% | MALME-3M melanoma 90.3% | MDA-MB-231 breast 69.7% | RXF 393 renal 95.1% | SF-268 CNS 94.9% | SF-295 CNS 77.5% | SF-539 CNS 94.4% | UACC-257 melanoma 111% | M14 melanoma 80.9% | HCT-15 colon 63.4% | HT29 colon 37.1% | SNB-75 CNS 78.3% | SNB-19 CNS 107% | U251 CNS 96.8% | PC-3 prostate 89.6% | SK-MEL-5 melanoma 100% | UACC-62 melanoma 111% | LOX IMVI melanoma 87.7% | SK-MEL-28 melanoma 105%

O=C(Nc1cc(Br)ccn1)c1cc2cc(Nc3nc(-c4ccccc4)nc4ccccc34)ccc2oc1=O
inactive: DU-145 prostate 111% | K-562 leukemia 88.6% | MALME-3M melanoma 117% | MDA-MB-231 breast 118% | RXF 393 renal 133% | SF-268 CNS 112% | SF-295 CNS 108% | SF-539 CNS 105% | UACC-257 melanoma 112% | M14 melanoma 102% | HCT-15 colon 107% | HT29 colon 104% | SNB-75 CNS 92.3% | SNB-19 CNS 107% | U251 CNS 107% | PC-3 prostate 93.6% | SK-MEL-5 melanoma 101% | UACC-62 melanoma 103% | LOX IMVI melanoma 83.8% | SK-MEL-28 melanoma 114%

Cc1cc(Nc2nc(SCc3ccc(C(=O)Nc4ccc(F)cc4N)cc3)nn3cccc23)n[nH]1
active: K-562 leukemia 7.36% | SF-539 CNS 8.82% | HT29 colon 4.22% | SK-MEL-5 melanoma 7.54%
inactive: DU-145 prostate 20.1% | MALME-3M melanoma 53.7% | MDA-MB-231 breast 22.8% | RXF 393 renal 23.5% | SF-268 CNS 28.2% | SF-295 CNS 18% | UACC-257 melanoma 67.6% | M14 melanoma 38.9% | HCT-15 colon 22.6% | SNB-75 CNS 29.2% | SNB-19 CNS 43.8% | U251 CNS 25% | PC-3 prostate 28% | UACC-62 melanoma 24.2% | LOX IMVI melanoma 30.1% | SK-MEL-28 melanoma 68.7%
